The text below walks through data of PubChem BioAssay (NCI).

The structures appear in SMILES notation. Compounds without any hit were thinned out: in the full panel of roughly 83,000, 20% have a hit.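 Single-dose data. Exposure time 48 hours. Values below 10 considered active.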 Active and inactive are the calls of the source.

The first experiment concerns TK-10 renal. The experiment in a line: NCI-60 one-dose screen, 48 h (100 = growth as untreated, 0 = no growth, -100 = all killed). The following applies: 10 µM.
For the compound `Cc1ccc(NC(=O)NC2CCCCC2)cc1`, the growth was 110% (inactive).

As for `Clc1ccc(Nc2ccnc(NCCNc3ccnc4cc(Cl)ccc34)n2)cc1`, the growth is -29.9% (active).

As to `COc1cc(Nc2ccnc(NCCCNc3ccnc4cc(Cl)ccc34)n2)cc(OC)c1`, the growth was -63.4% (active).

As for `c1ccc2c(-c3nc(N4CCOCC4)c4c5c(sc4n3)CCCCCC5)cccc2c1`, the growth is 116% (inactive).

As for `COc1ccc(S(=O)(=O)Nc2c(/C=C\c3cc(OC)c(OC)c(OC)c3)ccc(OC)c2O)cc1`, the growth was 39.9% (inactive).

`COc1ccc2nc3cc(Cl)ccc3c(NCCNCC(C)O)c2c1` (stereo not drawn): the growth is -15.6% (active).

With `COc1ccc(-c2cc(/C=C3\C(=O)Nc4ccc(Cl)cc43)[nH]n2)cc1OC`, the growth is 90% (inactive).

`Cc1nc2c(c(=O)[nH]1)OCN(Cc1ccccc1)C2`: the growth was 119% (inactive).

Consider `COc1cc(NC(=O)c2sc3nc4c(cc3c2N)C(O)CCC4)cc(OC)c1` (stereo not drawn), for which the growth was 102% (inactive).

Regarding `CC/C(=C(/c1ccc(OCCN(C)C)cc1)c1ccc(OC(=O)CCCCC(=O)c2c(C)[nH]c(/C=C3\N=C(c4ccc[nH]4)C=C3OC)c2C)cc1)c1ccccc1`, the growth is 103% (inactive).

Turning to `c1ccc(CP(Cc2ccccc2)c2ccccc2)cc1`, the growth was 98.6% (inactive).

`COc1cc(-c2cc(/C=C/C(=O)c3ccc(N)cc3)[nH]n2)cc(OC)c1OC`: the growth was -2.46% (active).

For `CC(C)(Cl)CCC1=C(Cl)C(=O)c2ccccc2C1=O`, the growth is 124% (inactive).

Take `COc1ccc(-c2nn(-c3cccc(NC(=O)Nc4ccccc4)c3)cc2-c2ccncc2)cc1Cl`: the growth was 28.1% (inactive).

As for `O=C(c1cccs1)c1ccccc1Cc1ccccc1`, the growth is 94.5% (inactive).

Consider `FC(F)(F)c1ccc(-c2cnc(Cl)nc2N2CCC3(CC2)OCCO3)cc1`, for which the growth is 89.8% (inactive).

With `COc1ccc(-c2nsc3c2NC(=O)CC3c2ccc(F)cc2)cc1` (stereo not drawn), the growth is 38.5% (inactive).

As to `Nc1ccc2c(c1)C1(CCC2)NC(=O)NC1=O` (stereo not drawn), the growth is 109% (inactive).

Take `O=C(Nc1cccc(-n2cc(-c3ccncc3)c(-c3cc(O)cc(Cl)c3)n2)c1)c1ccc(N2CCOCC2)c(C(F)(F)F)c1`: the growth is 70.3% (inactive).

As for `COc1cc2cc3c(nc2cc1OC)CCN3Cc1ccc(NC(=O)Nc2cc(C(F)(F)F)cc(C(F)(F)F)c2)cc1`, the growth was 85.6% (inactive).

Turning to `COc1ccc(-c2nn(-c3cccc(NC(=O)c4cccc(C(F)(F)F)c4)c3)cc2-c2ccncc2)cc1Cl`, the growth was 41% (inactive).

For the compound `COc1ccc(-c2nc3sccn3c2-c2nc3c([nH]2)C(=O)c2ccccc2C3=O)cc1`, the growth is 111% (inactive).

For the compound `O=C1/C(=C\c2ccccc2)CN(C(=O)c2ccccc2)C/C1=C\c1ccccc1`, the growth was 69.8% (inactive).

In the case of `CCOC(=O)C1(CC(C)C)CCOC1=O` (stereo not drawn), the growth is 106% (inactive).

As to `CCOC(=O)N1C/C(=C/c2ccc(Cl)cc2)C(=O)/C(=C/c2ccc(Cl)cc2)C1`, the growth was 99.5% (inactive).

With `CCN1CCCC1CNC(=O)c1ncc(-c2ccc(C(F)(F)F)cc2)c(NC2CCCCCC2)n1` (stereo not drawn), the growth was 74.1% (inactive).

As for `CCOC(=O)N/N=C\C(C)=N\NC(=O)OCC`, the growth was 98.8% (inactive).

As to `Cc1cc2c(C)c3cc(C)c(N)cc3nc2cc1N`, the growth is -4.14% (active).

Turning to `COc1ccc(-c2cc(/C=C/C(=O)c3cc(OC)c(OC)c(OC)c3)[nH]n2)cc1OC`, the growth was -33.2% (active).

`CC(=O)N1N=C(c2ccc(Cl)cc2)CC1c1sc(Cl)nc1Cl` (stereo not drawn): the growth was 68.8% (inactive).

For the compound `O=C1/C(=C/c2ccc([N+](=O)[O-])s2)Oc2ccccc21`, the growth is -21.5% (active).

On to `CN(C)Cc1cn(-c2ncc(-c3ccc(C(F)(F)F)cc3)c(NC3CCCCCC3)n2)nn1`, for which the growth is 85.2% (inactive).

For `CSCCCNC(=O)c1ccc2c(c1)/C(=C/c1[nH]c(C)cc1C)C(=O)N2`, the growth was 29.4% (inactive).

For the compound `Fc1cc(C(F)(F)F)ccc1-c1cncnc1NC1CCCCCC1`, the growth was 113% (inactive).

Regarding `CCOC(=O)N1C/C(=C/c2ccc(OC)cc2)C(=O)/C(=C/c2ccc(OC)cc2)C1`, the growth is 59.5% (inactive).

On to `COc1ccc2c(c1)N(CCO)C1=C(C(=O)OC1)C2c1cc(OC)c(OC)c(OC)c1` (stereo not drawn), for which the growth was 66% (inactive).

As to `Cc1cccc(C)c1NC(=O)c1sc2nc3c(cc2c1N)C(=O)CCC3`, the growth was 88.7% (inactive).

In the case of `COc1ccc2c(c1OC)O/C(=C\c1ncc([N+](=O)[O-])n1C)C2=O`, the growth was 14.7% (inactive).

As for `COc1ccc(Oc2nc(NC3CCCC3)nc(Sc3ccc(OC)cc3)n2)cc1`, the growth was 109% (inactive).

The subject of a further experiment is ACHN renal. Described as above. The following applies: 10 µM.
On to `Cc1ccc(NC(=O)NC2CCCCC2)cc1`, for which the growth was 106% (inactive).

For `Clc1ccc(Nc2ccnc(NCCNc3ccnc4cc(Cl)ccc34)n2)cc1`, the growth is -7.16% (active).

As for `COc1cc(Nc2ccnc(NCCCNc3ccnc4cc(Cl)ccc34)n2)cc(OC)c1`, the growth is -58.1% (active).

Take `c1ccc2c(-c3nc(N4CCOCC4)c4c5c(sc4n3)CCCCCC5)cccc2c1`: the growth was 100% (inactive).

Take `COc1ccc(S(=O)(=O)Nc2c(/C=C\c3cc(OC)c(OC)c(OC)c3)ccc(OC)c2O)cc1`: the growth is 22.7% (inactive).

`COc1ccc2nc3cc(Cl)ccc3c(NCCNCC(C)O)c2c1` (stereo not drawn): the growth was 22.6% (inactive).

Regarding `COc1ccc(-c2cc(/C=C3\C(=O)Nc4ccc(Cl)cc43)[nH]n2)cc1OC`, the growth is 79.4% (inactive).

In the case of `Cc1nc2c(c(=O)[nH]1)OCN(Cc1ccccc1)C2`, the growth is 104% (inactive).

Consider `COc1cc(NC(=O)c2sc3nc4c(cc3c2N)C(O)CCC4)cc(OC)c1` (stereo not drawn), for which the growth is 100% (inactive).

For `CC/C(=C(/c1ccc(OCCN(C)C)cc1)c1ccc(OC(=O)CCCCC(=O)c2c(C)[nH]c(/C=C3\N=C(c4ccc[nH]4)C=C3OC)c2C)cc1)c1ccccc1`, the growth was 67.1% (inactive).

On to `c1ccc(CP(Cc2ccccc2)c2ccccc2)cc1`, for which the growth is 102% (inactive).

For `COc1cc(-c2cc(/C=C/C(=O)c3ccc(N)cc3)[nH]n2)cc(OC)c1OC`, the growth was -52.8% (active).

In the case of `CC(C)(Cl)CCC1=C(Cl)C(=O)c2ccccc2C1=O`, the growth is 26.3% (inactive).

On to `COc1ccc(-c2nn(-c3cccc(NC(=O)Nc4ccccc4)c3)cc2-c2ccncc2)cc1Cl`, for which the growth was 34.8% (inactive).

As to `O=C(c1cccs1)c1ccccc1Cc1ccccc1`, the growth was 100% (inactive).

For `FC(F)(F)c1ccc(-c2cnc(Cl)nc2N2CCC3(CC2)OCCO3)cc1`, the growth is 92.6% (inactive).

Take `COc1ccc(-c2nsc3c2NC(=O)CC3c2ccc(F)cc2)cc1` (stereo not drawn): the growth was 47.1% (inactive).

With `Nc1ccc2c(c1)C1(CCC2)NC(=O)NC1=O` (stereo not drawn), the growth is 101% (inactive).

Take `O=C(Nc1cccc(-n2cc(-c3ccncc3)c(-c3cc(O)cc(Cl)c3)n2)c1)c1ccc(N2CCOCC2)c(C(F)(F)F)c1`: the growth is 20.7% (inactive).

As to `COc1cc2cc3c(nc2cc1OC)CCN3Cc1ccc(NC(=O)Nc2cc(C(F)(F)F)cc(C(F)(F)F)c2)cc1`, the growth was 69.6% (inactive).

For `COc1ccc(-c2nn(-c3cccc(NC(=O)c4cccc(C(F)(F)F)c4)c3)cc2-c2ccncc2)cc1Cl`, the growth was 36.8% (inactive).

Consider `COc1ccc(-c2nc3sccn3c2-c2nc3c([nH]2)C(=O)c2ccccc2C3=O)cc1`, for which the growth was 86.4% (inactive).

For the compound `O=C1/C(=C\c2ccccc2)CN(C(=O)c2ccccc2)C/C1=C\c1ccccc1`, the growth was 3.54% (active).

Consider `CCOC(=O)C1(CC(C)C)CCOC1=O` (stereo not drawn), for which the growth was 98.2% (inactive).

As to `CCOC(=O)N1C/C(=C/c2ccc(Cl)cc2)C(=O)/C(=C/c2ccc(Cl)cc2)C1`, the growth is 74.7% (inactive).

Turning to `CCN1CCCC1CNC(=O)c1ncc(-c2ccc(C(F)(F)F)cc2)c(NC2CCCCCC2)n1` (stereo not drawn), the growth was 93.5% (inactive).

In the case of `CCOC(=O)N/N=C\C(C)=N\NC(=O)OCC`, the growth is 99.4% (inactive).

In the case of `Cc1cc2c(C)c3cc(C)c(N)cc3nc2cc1N`, the growth is 9.76% (active).

Consider `COc1ccc(-c2cc(/C=C/C(=O)c3cc(OC)c(OC)c(OC)c3)[nH]n2)cc1OC`, for which the growth was -61.9% (active).

`CC(=O)N1N=C(c2ccc(Cl)cc2)CC1c1sc(Cl)nc1Cl` (stereo not drawn): the growth is 105% (inactive).

`O=C1/C(=C/c2ccc([N+](=O)[O-])s2)Oc2ccccc21`: the growth is -55.3% (active).

In the case of `CN(C)Cc1cn(-c2ncc(-c3ccc(C(F)(F)F)cc3)c(NC3CCCCCC3)n2)nn1`, the growth was 92.1% (inactive).

Consider `CSCCCNC(=O)c1ccc2c(c1)/C(=C/c1[nH]c(C)cc1C)C(=O)N2`, for which the growth was 0.349% (active).

With `Fc1cc(C(F)(F)F)ccc1-c1cncnc1NC1CCCCCC1`, the growth is 91.5% (inactive).

Take `CCOC(=O)N1C/C(=C/c2ccc(OC)cc2)C(=O)/C(=C/c2ccc(OC)cc2)C1`: the growth is 39.3% (inactive).

As for `COc1ccc2c(c1)N(CCO)C1=C(C(=O)OC1)C2c1cc(OC)c(OC)c(OC)c1` (stereo not drawn), the growth was 32.8% (inactive).

In the case of `Cc1cccc(C)c1NC(=O)c1sc2nc3c(cc2c1N)C(=O)CCC3`, the growth is 89.6% (inactive).

In the case of `COc1ccc2c(c1OC)O/C(=C\c1ncc([N+](=O)[O-])n1C)C2=O`, the growth was -2.65% (active).

With `COc1ccc(Oc2nc(NC3CCCC3)nc(Sc3ccc(OC)cc3)n2)cc1`, the growth was 79.5% (inactive).
